Pf growth 96h: P. falciparum growth inhibition at 96 hour, primary screen for plastid delayed-death inhibitors; P. falciparum luciferase reporter growth, 96 h; Potency, µM (series often up to 28.7 µM), for the others: at the top dose activity change, negative = inhibition, actives largely listed as inhibitors; hit rate 6.9% among 320,000; also: potency is read from the fitted curve at half-maximal effect; % is scaled to controls: 0 for no effect and ±100 for the full control effect
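Two parasite generations (96 h, 37 C, 5% CO2) of compound exposure in infected erythrocytes (0.05% parasitemia, 2% hematocrit). Luciferase-reporter P. falciparum; decreased luminescence indicates inhibited growth, aimed at apicoplast-acting delayed death.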
HCMV antiviral: inhibitors of human cytomegalovirus | HFF cells, HCMV-luciferase reporter, 72 h; active compounds read low | activity change, negative = inhibition, % at 57.5 µM | hit rate 4.5% among 410,000 | AID 1259415; in the data active = activity change below about -60%; inconclusive = no clear call, values can overlap the other calls; inactive = above about -39%; also: % is scaled to controls: 0 for no effect and ±100 for the full control effect
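After 16 h attachment at 37C, HFF cells received test compound and HCMV-luciferase (1 PFU/cell); reporter luminescence read 72 h later, data normalized against buffer-only and known inhibitor Salinomycin.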
HCV inh: inhibitors of hepatitis C virus infection; Huh7.5.1 HCVcc-Cre infection, luciferase reporter, 44 h; Potency, µM (top dose mostly 41.8 µM), inactives show at the top dose activity change, negative = inhibition, hits mostly inhibitors; hit rate 3.4% among 340,000; AID 651820; also: potency is read from the fitted curve at half-maximal effect; % is scaled to controls: 0 for no effect and ±100 for the full control effect
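Infectious HCVcc-Cre (~0.5 moi) was added to cells just after compound, with cells seeded 4 h earlier at 1,000 per well. Luciferase activity after 44 h culture reported infection; substrate was incubated 15 min at room temperature before reading.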
SARS PLpro yeast: blocks SARS-CoV papain-like protease in a yeast assay; Potency, µM (titrated, usually from 32.9 µM), without a hit: at the top dose activity, positive = growth rescue, usual class: activators; S. cerevisiae expressing SARS-CoV PLpro, growth rescue; hit rate 0.19% among 330,000; AID 485353; calls by dose curve; also: potency is read from the fitted curve at half-maximal effect; 0% is about no effect; nearly all actives have a fitted effect of over 55% in size
Pf growth 48h: inhibits P. falciparum growth in the first generation, 48 h | P. falciparum luciferase growth in erythrocytes, 48 h | Potency, µM (top dose mostly 28.7 µM), inactives show at the top dose activity change, negative = inhibition, usual class: inhibitors | hit rate 5.9% among 310,000 | AID 504832; also: potency is read from the fitted curve at half-maximal effect; % is scaled to controls: 0 for no effect and ±100 for the full control effect
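First compound was added to culture medium, then infected red cells at 0.1% parasitemia and 2% hematocrit (final). After incubation at 37 C under 5% CO2, luciferase detection reagent was dispensed and light output recorded.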
Sm TGR block: inhibitors of Schistosoma mansoni thioredoxin glutathione reductase; Q962Y6; purified TGR, DTNB reduction, TNB absorbance 405 nm; Potency, µM (doses to about 114 µM), for inactives: at the top dose activity change, negative = inhibition, usual class: inhibitors; hit rate 3% among 360,000; AID 485364; also: potency is read from the fitted curve at half-maximal effect; % is scaled to controls: 0 for no effect and ±100 for the full control effect; nearly all actives have a fitted effect of over 60% in size
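First, TGR (20 nM dispensed) and NADPH were mixed with compound. Second, a 15 min room-temperature incubation followed. Third, further NADPH and then DTNB were added to start the reaction. Finally, TNB absorbance was monitored kinetically.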
An asterisk follows results filed as active; ? = inconclusive; nt = not tested or not shown; [ ] = dose if it differs, or a comment. Most compounds without a hit are left out; they make up all but 15% or so of the library. Unless noted, calls follow the shape of the dose curve; as a rule, active = well fitted curve in the direction sought with a large enough effect; inconclusive = small, poorly fitted or top-dose-only effect, or another doubt; inactive = no such curve, though single readings can be large; an effect the other way counts as inactive or inconclusive.

SMILES	Pf growth 96h	HCMV antiviral	HCV inh	SARS PLpro yeast	Pf growth 48h	Sm TGR block
CCCc1c(C)c2ccc(O)c(CN3CCN(c4ccc(F)cc4)CC3)c2oc1=O	nt	-10.1	nt	nt	nt	6.0%
Cc1ccc(S(=O)(=O)/N=C(/Sc2ccccc2C(=O)O)c2ccccc2)cc1	-4.8%	-0.7	8.3%	2.7%	33.6%	35.5µM*
CCN(CC(=O)Nc1ccccc1OC)C(=O)c1cc(S(=O)(=O)N2CCCCCC2)ccc1OC	5.22µM*	-2.5	?	6.5%	?	1.4%
Cc1sc2ncnc(NCc3ccccc3)c2c1C	?	?	5.62µM*	2.1%	-2.4%	11.7%
Cc1ccc(Nc2cc(C)nc(-n3nc(C)cc3C)n2)cc1	nt	-91.8*	nt	nt	nt	-1.6%
COC1(OC)N=C(N)C2(C#N)C(c3ccc(F)cc3)C12C#N (centres undefined)	73.5%	-31.2	22.0%	6.7%	7.4%	-15.0%
CCOc1ccc2cc(C3CC(c4ccco4)=NN3S(C)(=O)=O)c(=O)[nH]c2c1 (centres undefined)	-12.9%	-17.4	8.0%	0.9%	-7.3%	3.16µM*
CCN(CC)CCN(Cc1cc2cc3c(cc2[nH]c1=O)OCCO3)C(=O)NC1CCCCC1	-3.0%	22.4	3.0%	-0.6%	-8.6%	3.4%
CCCN(C(=O)c1c(C)oc2ncnc(N3CCOCC3)c12)c1ccc(Cl)c(Cl)c1	nt	-6.0	nt	nt	nt	-4.0%
CCOC(=O)c1c(NC(C)=O)c2c3c(sc2n1Cc1ccc(Cl)cc1)CCCC3	nt	-27.5	nt	nt	nt	-4.2%
COc1ccc(C(=O)Nc2c(N)nc(SCC(=O)Nc3ccc(NC(C)=O)cc3)[nH]c2=O)cc1	2.62µM*	9.3	-6.5%	2.7%	10.4µM*	2.2%
Cc1ccc(-c2nc3[nH]c(=O)cc(NC(=O)c4cccs4)n3n2)cc1	?	-29.3	12.4%	1.3%	?	4.6%
O=C1CC(c2ccccc2)CC2=C1C1(CCCC1)N=C(Nc1nc3ccccc3o1)N2 (centres undefined)	nt	32.7	nt	nt	nt	nt
CC(=O)Nc1cccc(-c2ccnc3c2CC(C(=O)NCc2ccc(F)c(F)c2)O3)c1 (centres undefined)	nt	-28.7	nt	nt	nt	nt
O=C1C(c2ccccc2)C(c2ccccc2)NC(c2ccccc2)C1c1ccccc1 (centres undefined)	0.0%	-3.2	-3.6%	0.9%	1.85µM*	-0.7%
CC(C)N1CCc2c(sc(NC(=O)CCS(=O)(=O)c3ccccc3)c2C#N)C1	?	14.3	?	-3.8%	-27.6%	14.1µM*
CN(C)CC[C@@](O)(c1ccccc1)c1ccccc1Cl	10.7µM*	nt	nt	nt	?	nt
O=C(Cn1c(C(=O)N2CCc3ccccc3C2)cc2sccc21)c1ccccc1	-4.7%	-11.6	1.1%	-0.9%	14.7µM*	0.5%
O=C(CSCc1ccccc1Cl)N/N=C/c1ccco1	13.1µM*	-29.9	-4.9%	-1.7%	16.5%	nt
C=CCNc1nc(NCc2ccc(N(C)C)cc2)c2sc(-c3ccccc3)cc2n1	nt	105.4	nt	nt	nt	nt
Cc1ccccc1C(=O)N1CCC(C(=O)NN2C(=O)NC3(CCCCC3)C2=O)CC1	16.7%	-23.2	10.2%	0.8%	?	0.5%
COc1ccc(Nc2nc(NN)nc(Nc3ccc(OC)cc3)n2)cc1	3.29µM*	-30.7	?	-7.0%	9.28µM*	-17.8%
COc1ccc(C(=O)C[n+]2ccc3c(c2)nc(-c2cc(OC)c(OC)cc2OC)n3C)cc1	1.04µM*	?	17.4%	-1.4%	3.29µM*	5.2%
CC(C)OCCCn1c(SCc2ccccc2C#N)nc2c(sc3ccccc32)c1=O	nt	-2.7	nt	nt	nt	4.6%
COc1cc(/C=N/Nc2nc3ccccc3[nH]2)cc(Br)c1OCC(=O)N(C)C	0.465µM*	-38.8	-15.4%	-5.2%	0.465µM*	2.3%
Cc1ccc(CNC(=O)CN(c2cc(C)cc(C)c2)S(=O)(=O)c2c(C)noc2C)cc1	nt	-5.9	nt	nt	nt	2.0%
CCN(C(=O)c1c(-c2ccccc2Cl)noc1C)C1CCCCC1	0.2%	?	?	-1.5%	?	-2.1%
CC1Sc2ccc(C(=O)OCc3ccccc3Cl)cc2NC1=O (centres undefined)	94.1%	10.7	?	-3.1%	153.3%	0.2%
COCCN1CC(=O)N2C(c3cccc(C)c3)c3[nH]c4ccccc4c3C[C@H]2C1=O (some centres undefined)	11.7µM*	91.8	4.1%	1.4%	13.1µM*	1.0%

Source: PubChem BioAssay
